# From PubChem BioAssay AID1032 (The Scripps Research Institute Molecular Screening Center, 2008)
# Hit rate of the full screen: of about 200,000 compounds, about 670 (0.34%) were called active. What follows is part of a selection rich in actives, with near analogues and random picks from the rest. A number with no mark means an inactive call. No stated cut-off is given here; in the data, active means activation above about 22%; inactive means the rest.
# Biological target: Peroxisome proliferator-activated receptor gamma (Homo sapiens) (UniProt P37231)
# Assay: compounds enhancing SRC-2 coactivator binding to PPARgamma – biochemical, HTS, primary screen (AID 1032);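 further: 0% = vehicle and 100% = reference agonist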
# Settings: PPARgamma LBD-SRC-2 recruitment, at 8 µM, stronger effect = higher value
# Chain of Peroxisome proliferator-activated receptor gamma (Homo sapiens) (P37231 whole entry, looked up): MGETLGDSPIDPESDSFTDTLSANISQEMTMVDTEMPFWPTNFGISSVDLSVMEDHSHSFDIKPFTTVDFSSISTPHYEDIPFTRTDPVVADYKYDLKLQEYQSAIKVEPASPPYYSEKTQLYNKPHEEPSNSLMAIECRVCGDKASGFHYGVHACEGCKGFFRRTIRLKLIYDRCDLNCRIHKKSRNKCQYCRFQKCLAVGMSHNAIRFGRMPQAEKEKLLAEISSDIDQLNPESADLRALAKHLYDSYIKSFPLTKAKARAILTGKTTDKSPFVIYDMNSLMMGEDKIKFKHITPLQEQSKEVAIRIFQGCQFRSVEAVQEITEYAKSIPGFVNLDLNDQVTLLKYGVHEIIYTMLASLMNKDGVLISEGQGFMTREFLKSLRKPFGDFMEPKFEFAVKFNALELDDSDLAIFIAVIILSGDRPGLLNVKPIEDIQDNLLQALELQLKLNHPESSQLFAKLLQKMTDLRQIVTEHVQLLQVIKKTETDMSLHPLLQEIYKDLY
row,Compound,activation
1,O=C(NCc1ccco1)c1cc(-c2cccnc2)nc2ccc(Cl)cc12,8.92%
2,COc1ccc(NC(=S)NC2CCS(=O)(=O)C2)cc1 (centres undefined),6.88%
3,O=C(CSc1cccc2cccnc12)N/N=C/c1cccnc1,27.4% (active)
4,COc1ccc(NC(=O)CN(C)CC(=O)Nc2cccc(C(F)(F)F)c2)cc1,-2.86%
5,COC(C(=O)Nc1ccc(S(=O)(=O)Nc2ccc(C)c(C)c2)cc1)c1ccccc1 (centres undefined),-10.9%
6,COc1ccc(C(=O)NCc2nnc(SCCOc3ccccc3)n2C)cc1,0.32%
7,COc1ccc(CC(NC(C)=O)C(=O)NC2CCN(C(=O)c3ccc(OC)c(OC)c3)CC2)cc1OC (centres undefined),-1.68%
8,COc1ccc(CSc2nc(N3CCOCC3)c3c(c2C#N)CC(C)(C)OC3)cc1,-5.06%
9,COc1ccccc1C1/C(=C(/O)c2ccc(C)cc2)C(=O)C(=O)N1Cc1ccco1 (centres undefined),-3.88%
10,Cc1ccc(C(=O)COC(=O)CCN2C(=O)C3C4CC(C(Br)C4Br)C3C2=O)cc1 (centres undefined),3.47%
11,C=CCn1c(-c2sc(-c3ccccc3)nc2C)n[nH]c1=S,7.03%
12,CCOC(=O)c1ccc(NC(=S)N2CCCC2)cc1,-1%
13,CC(C)CNC(=O)COC(=O)c1ccccc1OCC(=O)Nc1ccc(Br)cc1,23.8% (active)
14,Cc1cccn2c(CN(C)C3CCCc4ccccc43)c(C(=O)N3CCOCC3)nc12 (centres undefined),-1.89%
15,Cc1cc(C)c2c(c1)cc(C)c1nnc(SCC(=O)Nc3cc(C)on3)n12,26.5% (active)
16,CCOc1ccc(CCNC(=O)CSc2cc(=O)n(C)c3ccc(Cl)cc23)cc1OCC,18.7%
17,CCN(CC)CCCNC(=O)c1cc(-c2cccc(Cl)c2)on1,0.37%
18,O=C(c1ccc(F)cc1)N1CCC(n2nnc3ccccc32)CC1,-10.4%
19,O=C(Nc1ccccc1F)c1ccc(Cn2cc(Br)cn2)cc1,-1.02%
20,Cc1cccc2cc(CN(Cc3cccs3)C(c3nnnn3C3CCCC3)C(C)C)c(=O)[nH]c12 (centres undefined),2.09%
21,CCOC(=O)N1CCC(=NNC(N)=O)CC1,3.39%
22,Cn1c(=O)cc(SCC(=O)N2CCCC2)c2cc(Cl)ccc21,61.1% (active)
23,Cc1c(-c2ccccc2)nc(N)c(C#N)c1-c1cccs1,6.63%
24,COC(=O)Cn1c(=NC(=O)c2cc(OC)c(OC)c(OC)c2)sc2cc(OC)ccc21,-0.43%

row,Compound,activation
1,C=C(C)C1CC=C(C)/C(=N/NC(=O)CCCNc2cccc(C)c2)C1 (centres undefined),3.8%
2,Cc1cccc(C(=O)OCC(=O)NCC(C)C)c1O,1.94%
3,O=c1oc(/C=C/c2ccccc2)nc2ccccc12,-0.23%
4,O=C(COC(=O)c1ccncc1)c1ccccc1,-2.8%
5,CCC(c1nnnn1C1CCCC1)N(Cc1cccs1)Cc1cc2cccc(C)c2[nH]c1=O (centres undefined),7.3%
6,CCOC(=O)N/N=C/c1cccnc1,3.1%
7,O=C(NNc1ccccc1Cl)C(O)(c1cccc(C(F)(F)F)c1)c1cccc(C(F)(F)F)c1,17.2%
8,CC(C)NC(=O)CSc1ccccc1C(=O)NCc1ccc2c(c1)OCO2,-4.93%
9,COc1cccc(/C=C2\SC(=N)N(c3ccc(F)cc3)C2=O)c1,3.36%
10,COc1cccc(-n2c(=O)c3c(C)c(C(=O)N(C)C)sc3n(CC(=O)NCCc3ccc(OC)c(OC)c3)c2=O)c1,9.15%
11,COc1cc(OC)nc(N/N=C(\c2ccccc2)c2ccncc2)n1,-0.95%
12,Cn1ccc(=NC=C(C#N)C#N)c2ccccc21,-3.24%
13,COc1cccc2c1OCC(CN1CCN(C3CCCCC3)C(CCO)C1)=C2 (centres undefined),1.05%
14,COCCNC(=O)c1ccc(N2CCC3(CC2)OCCO3)c([N+](=O)[O-])c1,-6.47%
15,O=C1OC(/C=C/c2ccccc2)=NC/1=C/c1ccco1,8.63%
16,CC(C)(C)C(=O)NC(NC(=S)Nc1ccc(S(N)(=O)=O)cc1)C(Cl)(Cl)Cl (centres undefined),-5.23%
17,c1ccc2sc(NN=C3CCCC3)nc2c1,-0.8%
18,CC(=O)n1c(C=Nc2ccccc2)c(O)c2ccccc21,18.1%
19,N#Cc1ccc(-c2ccc(F)cc2)nc1Sc1ccccc1,3.38%
20,Cc1ccc(NC(=O)c2ccc(Oc3ncccn3)cc2)cc1,3.49%
21,CNC(=O)c1ccsc1NC(=O)c1ccc(S(=O)(=O)N2CCOCC2)cc1,14.3%
22,CCCC/S(C)=N/S(=O)(=O)c1ccc(C)cc1 (centres undefined),4.28%
23,CN(C)c1ccc(N/C=C/C(=O)C(F)(F)F)cc1,39.6% (active)
24,O=C(CSCc1cccs1)N1CCCC1,-3.94%

row,Compound,activation
1,CCSc1ccccc1C(=O)Nc1ccc2c(c1)OCO2,2.54%
2,CC1=C(C)C(=O)OC(C(C)C2CCC3C4CC=C5CC(OC6OC(COC7OC(CO)C(O)C(O)C7O)C(O)C(O)C6O)CC(O)C5(C)C4CCC23C)C1 (centres undefined),-5.38%
3,CCn1c(=O)cc(SCC(=O)NCc2ccc3c(c2)OCO3)c2ccccc21,36% (active)
4,N#Cc1c(-c2ccc(F)cc2)cc(C2CC2)nc1SCC(=O)c1cccs1,1.68%
5,Cn1c(N)cc(-c2ccc(F)cc2)c(C#N)c1=O,1.85%
6,COc1cc(SC#N)ccc1N=Cc1c(C)[nH]n(-c2ccc(C)cc2)c1=O,27.6% (active)
7,Cc1ccccc1-c1n[nH]c(=S)n1C,7.57%
8,Cc1ccc(-c2nc(C)sc2CC(=O)OCC(=O)Nc2c(F)cccc2F)cc1,5.36%
9,COc1ccc2c(Cl)c(C(=O)NCc3ccco3)sc2c1,4.82%
10,CN1CCN(CCC(=O)N/N=C/C=C2\N(C)c3ccccc3C2(C)C)CC1,10%
11,COc1ccc(-c2nnco2)cc1OC,-1.39%
12,COC(=O)c1[nH]c2ccccc2c1NS(=O)(=O)c1ccc(OC)cc1OC,13.7%
13,Cn1c(-c2sccc2OCc2cccc(C(F)(F)F)c2)n[nH]c1=S,3.72%
14,Cc1c(CN2CCC(CO)(CCOc3ccccc3)CC2)[nH]c2ccc(Cl)cc12,3.77%
15,CC(=O)c1ccc(S(=O)(=O)N2CCN(c3nc4c(C)c(C)ccc4cc3C#N)CC2)cc1,32% (active)
16,S=c1[nH]cc(-c2ccc(Cl)cc2)n1-c1ccccc1,0.94%
17,Cc1c(Cc2ccccc2)c(=O)oc2cc(OCC(N)=O)ccc12,4.43%
18,C/C(=N\Nc1ccc([N+](=O)[O-])cc1)c1ccc(-n2nncc2C(C)(C)C)cc1,-9.74%
19,COc1ccc2c(Cl)c(-c3nnco3)sc2c1,22.3% (active)
20,NC(=NC(=O)c1ccccc1)N1CCOCC1,11.2%
21,COc1ccc(OCc2n[nH]c(=S)n2N)cc1,4.69%
22,Cc1cc(C)nc(NC(=O)c2cccc([N+](=O)[O-])c2)c1,-5.12%
23,O=C(Cc1ccccc1)N1CCN(S(=O)(=O)c2ccc([N+](=O)[O-])cc2)CC1,7.91%
24,O=C(O)Cc1sc(-c2ccccc2)nc1-c1cccs1,34.7% (active)

row,Compound,activation
1,CC(=O)c1ccc(-n2nnnc2SCC(=O)N2CCN(C(=O)c3ccco3)CC2)cc1,-5.53%
2,Cc1cccc(NC(=O)Cn2c(=O)n(Cc3ccccc3)c(=O)c3c(C)c(C)sc32)c1,3.34%
3,CC(=O)NC1C(OCc2ccccc2)OC(COC(C)=O)C(OC(C)=O)C1OC(C)=O (centres undefined),4.63%
4,O=C(Nc1ccc(N2CCN(C(=O)C3CC3)CC2)cc1)c1cccs1,4.68%
5,c1ccc(CSc2ncnc3c2sc2nc(N4CCOCC4)c4c(c23)CCCC4)cc1,96% (active)
6,Cc1nc(-c2ccccc2)sc1-c1nc(-c2ccccc2)ncc1S(=O)(=O)c1ccccc1,30% (active)
7,Cc1scc(C(=O)NNC(=S)NCc2ccccc2)c1C,-7.7%
8,Oc1oc(-c2ccccc2Br)nc1/C=N/c1ccccn1,7.3%
9,CCN(CCCNC(=O)CSc1cc(=O)n(C)c2cc(Cl)ccc12)Cc1ccccc1,26.1% (active)
10,COc1cc(C2C(C(=O)c3ccc(C)o3)=C(O)C(=O)N2CCc2ccccc2)ccc1O (centres undefined),0.21%
11,Cc1cc(C(=O)CC#N)c(C)n1-c1c(C)n(C)n(-c2ccccc2)c1=O,3.36%
12,O=C(CNS(=O)(=O)c1ccccc1)NCC(=O)OCc1ccccc1F,-5.13%
13,Cc1ccc(S(=O)(=O)c2ccc(Cl)cc2)cc1S(=O)(=O)NC(C(=O)O)C(C)C (centres undefined),-4.99%
14,COc1cc2c(cc1OC)CC1(CCCCC1)N=C2,0.25%
15,CCC(C)(C)NC(=O)C(c1cccc(OC)c1OC)N(CC(C)C)C(=O)CCC(=O)Nc1cc(C)on1 (centres undefined),7.07%
16,Cc1ccc(S(=O)(=O)NC(C(=O)N2CCOCCOCCOCCOCC2)c2ccccc2)cc1 (centres undefined),6.3%
17,CC1=CC=CN2C1=NC(=O)CC2(C)C(=O)N(CC(=O)NC1CCCC1)c1ccccc1C (centres undefined),1.53%
18,C#CCOCCOCCOCCNc1nc(N2CCN(C(=O)C(Cc3ccc(O)cc3)n3cc(C(N)CC(C)C)nn3)CC2)nc(N2CCN(C(=O)C(Cc3ccc(O)cc3)n3cc(C(N)C(C)CC)nn3)CC2)n1 (centres undefined),-8.91%
19,CCc1nnc(NS(=O)(=O)c2ccc(N=Cc3c(C)[nH]n(-c4ccc(C)cc4)c3=O)cc2)s1,12.6%
20,CC(C(=O)N1CCOCC1)N1c2cccc3cccc(c23)S1(=O)=O (centres undefined),28.1% (active)
21,O=c1c2ccccc2c(-c2ccccc2)nn1Cc1ccccc1,-3.47%
22,CCn1cc(CNC(=O)c2cc([N+](=O)[O-])c(C)c([N+](=O)[O-])c2)cn1,-6.4%
